Screens from PubChem BioAssay.
This is a sample that favours compounds with a hit; in the whole collection about 10% have one here.
GLS inhibitor – glutaminase GLS (human) inhibition | Potency, µM (top dose mostly 45.5 µM), without a hit: at the top dose activity change, negative = inhibition, hits mostly inhibitors | O94925 | 410,000 tested, 0.21% active | GLS enzymatic activity, qHTS titration | AID 624170; note: % is set by controls: 0 for no effect and ±100 for the full control effect
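hKGA in 45 mM KH2PO4 (pH 8.2), 0.02% Tween-20 with compound, then 1mM L-Glutamine (stock as added) plus glutamate oxidase/HRP/Amplex red coupling mix. Fluorescence read initially and after 30 min at RT; signal change reflects glutamate formation.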
JMJD2A Tudor – JMJD2A Tudor domain (human) inhibition. 390,000 tested, 4.4% active. AlphaScreen JMJD2A-Tudor / H3K4me3 peptide binding. Potency, µM (doses to about 114 µM), inactives show at the top dose activity change, negative = inhibition, most hits filed as inhibitors; note: % is set by controls: 0 for no effect and ±100 for the full control effect; nearly all actives have a fitted effect of over 50% in size
G9a inh – G9a (human) methyltransferase inhibition; G9a H3K9 monomethylation, AlphaScreen, 2 h; Potency, µM (top dose mostly 102 µM), without a hit: at the top dose activity, negative = inhibition, usual class: inhibitors; 350,000 tested, 8.8% active; note: % is set by controls: 0 for no effect and ±100 for the full control effect; nearly all actives have a fitted effect of over 75% in size
Target sequence (Q96KQ7 913-1193 limits assumed): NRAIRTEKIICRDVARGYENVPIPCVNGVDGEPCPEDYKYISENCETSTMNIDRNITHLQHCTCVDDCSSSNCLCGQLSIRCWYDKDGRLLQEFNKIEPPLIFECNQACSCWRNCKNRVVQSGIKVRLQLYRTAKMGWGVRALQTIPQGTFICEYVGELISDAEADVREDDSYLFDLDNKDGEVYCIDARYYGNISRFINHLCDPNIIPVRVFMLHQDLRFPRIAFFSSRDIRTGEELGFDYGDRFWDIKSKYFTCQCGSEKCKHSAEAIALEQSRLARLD
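Step 1: enzyme (final 20 nM) with compound, 15 min RT. Step 2: substrate peptide 500 nM and SAM 20 uM, 2 h RT. Step 3: anti-H3K9me1 antibody and AlphaScreen beads, 10 min, then plate read.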
HP1b chromo inh – HP1-beta chromodomain-methylated histone interaction inhibition; P83916; AID 540317; 390,000 tested, 0.56% active; AlphaScreen HP1-beta / biotin-H3K9me3 peptide binding; Potency, µM (top dose mostly 114 µM), for inactives: at the top dose activity change, negative = inhibition, most hits filed as inhibitors; note: nearly all actives have a fitted effect of over 70% in size
Target sequence (P83916 whole entry, looked up): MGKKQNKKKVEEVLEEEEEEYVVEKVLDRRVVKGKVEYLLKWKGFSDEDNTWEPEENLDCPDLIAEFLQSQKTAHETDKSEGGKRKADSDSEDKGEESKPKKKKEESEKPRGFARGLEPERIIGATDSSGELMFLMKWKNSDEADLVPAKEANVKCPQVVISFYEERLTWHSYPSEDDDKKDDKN
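HP1-beta protein (50 nM final) preincubated 30 min at room temperature with biotinylated H3(1-18)K9me3 peptide (50 nM) in PBS pH 7.4, 0.01% Tween-20, then compound added for 30 min. AlphaScreen streptavidin donor/nickel chelate acceptor beads (10 ug/mL final), 30 min dark, luminescence read.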
BAZ2B inh – BAZ2B (human) inhibition | AlphaScreen BAZ2B-H3K14Ac peptide displacement | 360,000 tested, 4.4% active | Potency, µM (doses to about 114 µM), inactives show at the top dose activity change, negative = inhibition, most hits filed as inhibitors | Q9UIF8; note: % is set by controls: 0 for no effect and ±100 for the full control effect; nearly all actives have a fitted effect of over 60% in size
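Multi-concentration screen (max 110 uM) measuring displacement of acetylated histone H3 peptide from BAZ2B by AlphaScreen, using 50 nM protein, 50 nM peptide and 10 ug/mL streptavidin donor plus Ni-chelate acceptor beads.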
* = called active by the depositor; ! = a repeat was not active; [ ] = another dose, or the depositor's remark. Calls come from the whole dose curve; as a rule, active = well fitted curve in the direction sought with a large enough effect; inconclusive = small, poorly fitted or top-dose-only effect, or another doubt; inactive = no such curve, though single readings can be large; an effect the other way counts as inactive or inconclusive. Potency is the fitted concentration of half-maximal effect.

COCCOc1ccc(C(F)(F)F)cc1NC(=O)c1ccc(C(F)(F)F)cc1 was read as GLS inhibitor 5%, JMJD2A Tudor -7%, G9a inh 21%, HP1b chromo inh 35% and BAZ2B inh 5%.
Screening CCOC(=O)CCc1c(C)nc(SCC(=O)O)c(C#N)c1C returned GLS inhibitor -12%, JMJD2A Tudor 25µM*, G9a inh 8.9µM*, HP1b chromo inh 11% and BAZ2B inh 9%.
CC(C)Oc1ccc(CNC(=O)C2CCCCN2S(=O)(=O)c2ccc(F)cc2)cc1 (stereo unspecified) was read as GLS inhibitor -13%, JMJD2A Tudor 14%, G9a inh -6%[59 µM], HP1b chromo inh 41% and BAZ2B inh 6%.
COc1cc2c(cc1NC(=O)COC(=O)CNS(=O)(=O)c1ccc(C)cc1)oc1ccccc12 was read as GLS inhibitor -18%, JMJD2A Tudor -8%, G9a inh 40µM*, HP1b chromo inh 35% and BAZ2B inh 8%.
For Cc1cc(CN(C)C(=O)c2ccc3nc(Cc4ccccc4F)oc3c2)n[nH]1 the results were GLS inhibitor -4%, JMJD2A Tudor -7%, G9a inh 27%, HP1b chromo inh 23% and BAZ2B inh -5%.
For COc1ccc(OC)c(/C=N/NC(=O)CC(=O)NCc2ccccc2)c1 the results were GLS inhibitor -7%, JMJD2A Tudor 12%, G9a inh 13%, HP1b chromo inh 43% and BAZ2B inh -2%.
Screening COc1cccc(CN2CCNC(=O)C2CC(=O)NCCn2nc(C)cc2C)c1OC (stereo unspecified) returned GLS inhibitor 0%, JMJD2A Tudor 4%, G9a inh inconclusive, HP1b chromo inh 38% and BAZ2B inh -6%.
Screening CCCCc1c(O)nc(SCC(=O)Nc2ccc(C)cc2)n(-c2ccc(OC)cc2)c1=O returned GLS inhibitor 1%, JMJD2A Tudor -11%, G9a inh 0%, HP1b chromo inh 60% and BAZ2B inh -3%.
CCCCN(C(=O)c1cc(OC)c(OC)c(OC)c1)C1=CC2CCC(C1)N2C (stereo unspecified) was read as GLS inhibitor 16%, JMJD2A Tudor -21%, G9a inh 56µM*, HP1b chromo inh 13% and BAZ2B inh -3%.
`CN1CCCC[C@@H]1CCN1c2ccccc2Sc2ccc(S(C)=O)cc21` (stereo partly specified) gave GLS inhibitor 10% and G9a inh 7.9µM*!.
`CN1CCN(c2cc3c(cc2F)c(=O)c(C(=O)O)cn3-c2ccc(F)cc2)CC1` gave GLS inhibitor 1% and G9a inh inconclusive.
`Cc1ccc(N2C(=O)C3C4C=CC(CNC(=S)N5CCN(c6ccccc6)CC5)(O4)C3C2=O)cc1` (stereo unspecified) gave GLS inhibitor 4%, JMJD2A Tudor inconclusive, G9a inh 2.2µM* and HP1b chromo inh inconclusive.
For COc1ccc(-n2c(=O)c3c4c(sc3n3c(=S)[nH]nc23)CCCC4)cc1 the results were GLS inhibitor inconclusive, JMJD2A Tudor 56µM*, G9a inh inconclusive, HP1b chromo inh 6% and BAZ2B inh -7%.
CC(=O)c1nnn(-c2nc(C#N)nc(N3CCOCC3)n2)c1C was read as JMJD2A Tudor -10%[57.1 µM] and HP1b chromo inh 21%[57 µM].
`CN(C)NC(=S)NC1CCS(=O)(=O)C1` (stereo unspecified) gave GLS inhibitor -5%, JMJD2A Tudor 32µM*, G9a inh 50µM*, HP1b chromo inh 10% and BAZ2B inh -16%.
COc1ccc(Nc2ccc3cc(S(=O)(=O)N4CCCC4)ccc3n2)cc1Cl was read as GLS inhibitor 5%, JMJD2A Tudor 7%, G9a inh 19%[59 µM], HP1b chromo inh 41% and BAZ2B inh 2%.
Screening COc1ccc(N2CCN(c3ncnc4scc(-c5ccc(F)cc5)c34)CC2)cc1 returned GLS inhibitor 8%, JMJD2A Tudor 22µM*, G9a inh 10µM*, HP1b chromo inh inconclusive and BAZ2B inh 7.9µM*.
`Cc1ccc(CNC(=O)c2ccc3c(c2)NC(=O)C(CS(=O)(=O)Cc2ccc(F)cc2)N3)cc1` (stereo unspecified) gave GLS inhibitor 13µM*, JMJD2A Tudor -6%, G9a inh inconclusive, HP1b chromo inh -3% and BAZ2B inh 8%[57.1 µM].
`CCCNS(=O)(=O)c1ccc(CCC(=O)N2CCN(CC)CC2)cc1` gave GLS inhibitor 16%, JMJD2A Tudor -12%, G9a inh inconclusive, HP1b chromo inh 10% and BAZ2B inh 12%.
`O=C1c2ccccc2C(=O)N1CCN1CCCCC1` gave GLS inhibitor -4%, JMJD2A Tudor -2%, G9a inh -15%[59 µM], HP1b chromo inh 36% and BAZ2B inh -12%.
`CCN(CC(=O)NCc1cccs1)C(=O)CCOc1ccccc1` gave GLS inhibitor -4%, JMJD2A Tudor -5% and HP1b chromo inh 26%.
`CCOc1ccc(N2C(=O)CC(N3CCN(c4ccc(F)cc4)CC3)C2=O)cc1` (stereo unspecified) gave GLS inhibitor 2%, JMJD2A Tudor -14%, G9a inh 45µM*, HP1b chromo inh 55% and BAZ2B inh -21%.
COc1cccc(N=c2oc3cc(O)ccc3cc2C(=O)NCC2CCCO2)c1 (stereo unspecified) was read as GLS inhibitor 20%, JMJD2A Tudor -35%, G9a inh -10%, HP1b chromo inh 8% and BAZ2B inh 35µM*.
Screening CC(C)C1Cc2c(sc3c2c(=O)n(-c2ccccc2)c2n[nH]c(=S)n32)CO1 (stereo unspecified) returned GLS inhibitor -16%, JMJD2A Tudor 20µM*, G9a inh 1.3µM*, HP1b chromo inh 3% and BAZ2B inh -18%.
Screening CC(=O)C1=C(O)C(=O)N(c2ccc(O)cc2)C1c1ccccc1 (stereo unspecified) returned GLS inhibitor 17%, JMJD2A Tudor 9%, G9a inh inconclusive, HP1b chromo inh 30% and BAZ2B inh inconclusive.
Screening COc1ccc(CN2C[C@H](C)[C@@H](CC(=O)NCc3ccccc3)C2=O)cc1 returned GLS inhibitor 5%, JMJD2A Tudor -10%, G9a inh 50µM*, HP1b chromo inh 4% and BAZ2B inh 1%[57.1 µM].
Screening CCN(CC(=O)Nc1c(F)cccc1F)C(=O)C1CCN(S(=O)(=O)c2ccc(F)cc2)CC1 returned GLS inhibitor -7%, JMJD2A Tudor -7%, G9a inh 3%[0.501 µM], HP1b chromo inh 24% and BAZ2B inh 10%.
For COc1ccc(OC)c(NS(=O)(=O)c2ccc3c(c2)n(C)c(=O)n3C)c1 the results were GLS inhibitor 14%, JMJD2A Tudor -3%, G9a inh -7%[12.7 µM], HP1b chromo inh 16% and BAZ2B inh inconclusive.
Screening Cc1ccc(N(CC(=O)NCc2ccco2)C(=O)CCC(=O)Nc2ccccn2)c(C)c1 returned GLS inhibitor -4%, JMJD2A Tudor -14%, G9a inh 22µM*, HP1b chromo inh 11% and BAZ2B inh -14%.
For COC(=O)C1=C(C(=O)OC)C(C(=O)OC)C(C(=O)OC)C(C(=O)OC)(C(=O)OC)C(C(=O)OC)=C1C(=O)OC (stereo unspecified) the results were GLS inhibitor 9%, JMJD2A Tudor 89µM* and HP1b chromo inh 50µM*.
